Test results: PubChem BioAssay (EPA / NIEHS)
Results filed as inconclusive are left out. Calls of active or inactive are those of the source. The calls were made as follows, unless noted: active = hit-call score of the fitted dose curve at least 0.9, where 1 is the maximum; inconclusive = response in the unintended direction; inactive = score below 0.9.

What was measured:
[1] = ATG_TAL_CIS: Attagene CIS-FACTORIAL HepG2 Assay for human TAL Basal Promoter (AID 2282966; active = hit-call score of the fitted dose curve at least 0.9, where 1 is the maximum; inactive = score below 0.9;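 also: background control endpoint measuring basal TAL promoter reporter mRNA not a specific factor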); settings: HepG2 Attagene cis-factorial TAL promoter reporter; actives raise or lower the signal
How it was run: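 After 24 hours of chemical exposure, transfected HepG2 cells yielded RNA that was converted to 6-FAM-labelled, HpaI-digested reporter fragments for capillary electrophoresis. Values derive from bidirectional fitting against DMSO controls.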

[2] = ATG_VDRE_CIS: Attagene CIS-FACTORIAL HepG2 Assay for human Vitamin D Receptor Element (VDRE) (AID 2282968; active = hit-call score of the fitted dose curve at least 0.9, where 1 is the maximum; inactive = score below 0.9); settings: HepG2 VDRE cis-reporter transcription, actives raise or lower the signal
How it was run: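 Compounds were applied for 24 h to HepG2 cells transfected with promoter-regulated reporter units. Total RNA was reverse-transcribed, and reporter amplicons were fluorescently labelled and sized by capillary electrophoresis.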

[3] = biological target: Nuclear receptor subfamily 1 group I member 3 (Homo sapiens) (UniProt Q14994); experiment: ATG_CAR_TRANS: Attagene TRANS-FACTORIAL HepG2 Assay for human Constitutive Androstane Receptor (CAR) (AID 2282969); settings: HepG2 Attagene TRANS-FACTORIAL CAR reporter;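 also: activators raise reporter mRNA above DMSO so AC50 marks induction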
Chain of Nuclear receptor subfamily 1 group I member 3 (Homo sapiens) (Q14994 whole entry, looked up, the tested form may be a part): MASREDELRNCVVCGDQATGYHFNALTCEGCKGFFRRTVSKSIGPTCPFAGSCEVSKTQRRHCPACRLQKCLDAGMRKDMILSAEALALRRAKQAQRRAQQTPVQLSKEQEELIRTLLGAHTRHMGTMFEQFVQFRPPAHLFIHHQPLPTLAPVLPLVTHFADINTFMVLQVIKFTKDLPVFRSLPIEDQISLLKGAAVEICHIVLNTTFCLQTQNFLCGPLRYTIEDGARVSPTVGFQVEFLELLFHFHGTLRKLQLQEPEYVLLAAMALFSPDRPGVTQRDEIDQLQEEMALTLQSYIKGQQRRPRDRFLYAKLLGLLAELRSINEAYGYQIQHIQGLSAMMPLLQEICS
How it was run: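 Transiently transfected HepG2, multiplex TRANS reporters (CAR-Gal4 chimera driving GAL4-UAS reporter). 24 h dosing. Readout: reporter transcript by RT-PCR + capillary electrophoresis, fluorescence intensity; positive direction vs DMSO.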

[4] = biological target: Estrogen receptor (Homo sapiens) (UniProt P03372); experiment: ATG_ERa_TRANS: Attagene TRANS-FACTORIAL HepG2 Assay for human Estrogen Receptor alpha (ERa) (AID 2282970); settings: HepG2 Attagene TRANS ERa GAL4 reporter, mRNA
Chain of Estrogen receptor (Homo sapiens) (P03372 whole entry, looked up, the tested form may be a part): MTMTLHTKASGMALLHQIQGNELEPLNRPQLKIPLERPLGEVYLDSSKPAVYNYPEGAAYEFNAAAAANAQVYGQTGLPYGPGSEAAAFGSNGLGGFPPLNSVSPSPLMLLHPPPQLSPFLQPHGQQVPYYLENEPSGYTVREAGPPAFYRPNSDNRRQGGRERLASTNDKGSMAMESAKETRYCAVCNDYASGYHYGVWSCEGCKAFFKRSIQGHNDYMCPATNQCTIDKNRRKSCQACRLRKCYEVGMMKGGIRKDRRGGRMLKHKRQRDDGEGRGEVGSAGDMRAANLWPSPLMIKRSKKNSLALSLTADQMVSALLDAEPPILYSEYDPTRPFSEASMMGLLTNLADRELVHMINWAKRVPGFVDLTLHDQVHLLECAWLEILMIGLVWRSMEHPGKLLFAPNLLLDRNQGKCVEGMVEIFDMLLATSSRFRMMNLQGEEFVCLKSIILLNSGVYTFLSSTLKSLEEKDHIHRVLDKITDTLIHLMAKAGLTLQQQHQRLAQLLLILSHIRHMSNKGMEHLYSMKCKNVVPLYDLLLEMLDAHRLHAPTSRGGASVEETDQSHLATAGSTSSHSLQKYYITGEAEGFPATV
How it was run: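 Liver-derived HepG2 cells expressing chimeric nuclear receptor-Gal4 proteins from transient transfection were exposed for 24 hours. Gain of reporter mRNA signal versus DMSO, read by capillary electrophoresis of FAM-labelled PCR products, was recorded.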

[5] = biological target: X-box-binding protein 1 (Homo sapiens) (UniProt P17861); experiment: ATG_Xbp1_CIS: Attagene CIS-FACTORIAL HepG2 Assay for human X-box Binding Protein 1 (XBP1) (AID 2282972; active = hit-call score of the fitted dose curve at least 0.9, where 1 is the maximum; inactive = score below 0.9); settings: HepG2 XBP1 cis-element reporter, Attagene multiplex; actives raise or lower the signal
Chain of X-box-binding protein 1 (Homo sapiens) (P17861 whole entry, looked up): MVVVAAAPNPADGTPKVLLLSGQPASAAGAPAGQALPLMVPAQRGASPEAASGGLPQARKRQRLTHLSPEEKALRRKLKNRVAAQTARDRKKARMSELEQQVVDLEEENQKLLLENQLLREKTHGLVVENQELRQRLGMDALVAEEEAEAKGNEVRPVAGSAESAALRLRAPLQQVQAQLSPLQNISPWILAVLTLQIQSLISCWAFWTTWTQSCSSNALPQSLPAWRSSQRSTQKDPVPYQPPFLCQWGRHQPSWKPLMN
How it was run: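 Changes in reporter transcript abundance, read by RT-PCR and capillary electrophoresis, reflect endogenous transcription factor activity. Transfected HepG2 cells received compound for 24 hours; DMSO defined baseline for bidirectional analysis.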

[6] = ATG_M_19_TRANS: Attagene TRANS-FACTORIAL HepG2 Assay for M19 Transcription Factor (Internal Marker) (AID 2282974); settings: HepG2 Attagene TRANS-FACTORIAL M19 internal marker reporter
How it was run: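 Fluorescence of 6-FAM-labelled reporter cDNA fragments, separated by capillary electrophoresis, served as the readout. These derived from HepG2 cells carrying transfected GAL4-UAS reporter units after 24 h dosing, with DMSO as negative control.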

[7] = biological target: Glucocorticoid receptor (Homo sapiens) (UniProt P04150); experiment: ATG_GR_TRANS: Attagene TRANS-FACTORIAL HepG2 Assay for human Glucocorticoid Receptor (GR) (AID 2282978); settings: HepG2 Attagene TRANS GR reporter, mRNA transcription;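 also: activators score as hits since higher reporter transcript over DMSO is fitted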
How it was run: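 Fluorescent capillary-electrophoresis quantitation of reporter mRNA is the readout, taken 24 h after dosing human HepG2 cells carrying transiently transfected GAL4-UAS reporter units activated by chimeric NR-GAL4 fusions; activity scored as induction over DMSO.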

[8] = biological target: Bile acid receptor (Homo sapiens) (UniProt Q96RI1); experiment: ATG_FXR_TRANS: Attagene TRANS-FACTORIAL HepG2 Assay for Farnesoid X Receptor (FXR) (AID 2282979); settings: HepG2 Attagene TRANS FXR-GAL4 reporter transcription;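 also: hits raise reporter mRNA above DMSO so AC50 marks FXR activation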
Chain of Bile acid receptor (Homo sapiens) (Q96RI1 whole entry, looked up, the tested form may be a part): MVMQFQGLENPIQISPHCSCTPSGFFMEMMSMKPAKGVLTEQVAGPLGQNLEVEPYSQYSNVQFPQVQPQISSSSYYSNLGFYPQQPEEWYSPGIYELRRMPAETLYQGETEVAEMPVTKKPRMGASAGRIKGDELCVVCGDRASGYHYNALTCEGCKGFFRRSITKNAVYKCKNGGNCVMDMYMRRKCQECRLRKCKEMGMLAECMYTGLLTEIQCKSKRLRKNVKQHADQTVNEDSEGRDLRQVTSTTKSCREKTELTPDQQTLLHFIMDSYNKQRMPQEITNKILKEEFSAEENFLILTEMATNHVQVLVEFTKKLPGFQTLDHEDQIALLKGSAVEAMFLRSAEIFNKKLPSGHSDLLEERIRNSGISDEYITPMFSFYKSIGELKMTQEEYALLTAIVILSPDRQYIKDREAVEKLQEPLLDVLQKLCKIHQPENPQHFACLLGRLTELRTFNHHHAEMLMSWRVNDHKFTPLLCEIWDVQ
How it was run: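 Transient transfection of HepG2 with multiplexed GAL4-UAS reporter units; exogenous FXR-GAL4 chimera. Dose 24 h → TriZol RNA → oligo(dT) RT → PCR, 6-FAM primer extension, HpaI cut → CE. Gain vs DMSO.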

[9] = biological target: Oxysterols receptor LXR-alpha (Homo sapiens) (UniProt Q13133); experiment: ATG_LXRa_TRANS: Attagene TRANS-FACTORIAL HepG2 Assay for human Liver X Receptor alpha (LXRa) (AID 2282980); settings: HepG2 Attagene TRANS reporter, LXRa transactivation
Chain of Oxysterols receptor LXR-alpha (Homo sapiens) (Q13133 whole entry, looked up, the tested form may be a part): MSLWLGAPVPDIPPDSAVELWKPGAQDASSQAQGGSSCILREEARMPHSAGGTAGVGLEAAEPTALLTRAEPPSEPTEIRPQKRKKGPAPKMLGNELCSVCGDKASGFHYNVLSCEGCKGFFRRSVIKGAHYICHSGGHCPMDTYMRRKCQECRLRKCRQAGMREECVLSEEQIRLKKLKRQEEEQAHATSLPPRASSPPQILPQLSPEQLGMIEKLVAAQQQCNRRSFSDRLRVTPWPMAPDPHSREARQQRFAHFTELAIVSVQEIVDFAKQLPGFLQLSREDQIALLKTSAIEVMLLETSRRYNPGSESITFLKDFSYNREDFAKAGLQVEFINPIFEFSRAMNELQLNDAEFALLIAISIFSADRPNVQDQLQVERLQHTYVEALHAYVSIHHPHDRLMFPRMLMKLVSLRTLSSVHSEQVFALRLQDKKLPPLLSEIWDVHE
How it was run: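 Transfect HepG2 with GAL4-UAS multiplex reporter constructs (TRANS format, chimeric receptor-GAL4); treat 24 h; extract RNA, reverse-transcribe, PCR-amplify, FAM-label, HpaI-digest; resolve fragments by capillary electrophoresis. Upward response vs DMSO.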

[10] = biological target: Hepatocyte nuclear factor 4-alpha (Homo sapiens) (UniProt P41235); experiment: ATG_HNF4a_TRANS: Attagene TRANS-FACTORIAL HepG2 Assay for human Hepatocyte Nuclear Factor 4 alpha (HNF4a) (AID 2282982); settings: HepG2 HNF4a transactivation reporter, mRNA readout
Chain of Hepatocyte nuclear factor 4-alpha (Homo sapiens) (P41235 whole entry, looked up, the tested form may be a part): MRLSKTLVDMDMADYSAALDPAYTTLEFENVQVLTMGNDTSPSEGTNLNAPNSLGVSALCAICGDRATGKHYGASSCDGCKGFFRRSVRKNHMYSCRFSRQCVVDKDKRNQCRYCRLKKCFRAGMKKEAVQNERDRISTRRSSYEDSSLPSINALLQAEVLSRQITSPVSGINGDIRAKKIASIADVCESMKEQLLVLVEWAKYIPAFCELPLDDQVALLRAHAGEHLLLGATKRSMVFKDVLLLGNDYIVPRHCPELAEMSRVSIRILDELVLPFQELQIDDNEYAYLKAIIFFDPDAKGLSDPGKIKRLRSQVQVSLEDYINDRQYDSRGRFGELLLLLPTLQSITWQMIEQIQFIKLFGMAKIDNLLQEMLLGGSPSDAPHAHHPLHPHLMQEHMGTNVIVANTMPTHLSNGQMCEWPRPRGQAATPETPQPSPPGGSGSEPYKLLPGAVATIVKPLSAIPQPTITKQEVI
How it was run: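 Endpoint reflects transcriptional activation of a GAL4-UAS reporter by an HNF4a-GAL4 chimera in transfected HepG2 cells, 24 h post-dosing. Fluorescence from RT-PCR products separated by capillary electrophoresis; DMSO baseline.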

[11] = ATG_M_32_TRANS: Attagene TRANS-FACTORIAL HepG2 Assay for M32 Transcription Factor (Internal Marker) (AID 2282984); settings: HepG2 Attagene TRANS M32 internal marker reporter
How it was run: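 Internal-marker readout from a multiplexed transcription reporter panel. HepG2 cells were transfected with GAL4-UAS reporter units, treated 24 hours, and reporter transcript levels determined by fluorescence after RT-PCR and capillary separation.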

[12] = biological target: Transcriptional activator Myb (Homo sapiens) (UniProt P10242); experiment: ATG_Myb_CIS: Attagene CIS-FACTORIAL HepG2 Assay for human Myeloblastosis (Myb) Proto-Oncogene Transcription Factor (AID 2282986; active = hit-call score of the fitted dose curve at least 0.9, where 1 is the maximum; inactive = score below 0.9); settings: HepG2 Attagene CIS-FACTORIAL Myb reporter transcription; actives raise or lower the signal
Chain of Transcriptional activator Myb (Homo sapiens) (P10242 whole entry, looked up): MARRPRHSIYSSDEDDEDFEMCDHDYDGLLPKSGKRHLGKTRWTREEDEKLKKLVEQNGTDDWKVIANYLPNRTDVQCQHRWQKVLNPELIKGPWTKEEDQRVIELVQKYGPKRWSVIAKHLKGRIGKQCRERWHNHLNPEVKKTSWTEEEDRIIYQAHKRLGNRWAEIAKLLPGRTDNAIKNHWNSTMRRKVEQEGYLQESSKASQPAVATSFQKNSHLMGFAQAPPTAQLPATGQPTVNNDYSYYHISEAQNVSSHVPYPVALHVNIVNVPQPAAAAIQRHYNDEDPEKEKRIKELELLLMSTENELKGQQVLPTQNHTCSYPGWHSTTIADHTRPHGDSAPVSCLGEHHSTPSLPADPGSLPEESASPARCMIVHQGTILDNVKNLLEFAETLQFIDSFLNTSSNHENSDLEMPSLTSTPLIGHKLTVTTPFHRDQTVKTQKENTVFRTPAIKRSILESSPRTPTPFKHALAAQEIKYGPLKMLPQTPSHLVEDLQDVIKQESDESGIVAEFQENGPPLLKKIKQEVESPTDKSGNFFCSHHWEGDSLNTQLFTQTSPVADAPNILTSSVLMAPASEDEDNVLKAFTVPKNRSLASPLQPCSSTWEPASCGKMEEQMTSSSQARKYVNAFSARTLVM
How it was run: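 Reporter transcript levels, quantified by fluorescent RT-PCR and capillary electrophoresis, serve as the read-out. Transfected HepG2 cells carrying cis-promoter reporter units are dosed for 24 hours, and curves are fitted bidirectionally against DMSO controls.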

[13] = biological target: Nuclear respiratory factor 1 (Homo sapiens) (UniProt Q16656); experiment: ATG_NRF1_CIS: Attagene CIS-FACTORIAL HepG2 Assay for human Nuclear Respiratory Factor 1 (NRF1) Orphan Gene (AID 2282987; active = hit-call score of the fitted dose curve at least 0.9, where 1 is the maximum; inactive = score below 0.9); settings: HepG2 NRF1 cis-element reporter, Attagene multiplex; actives raise or lower the signal
Chain of Nuclear respiratory factor 1 (Homo sapiens) (Q16656 whole entry, looked up): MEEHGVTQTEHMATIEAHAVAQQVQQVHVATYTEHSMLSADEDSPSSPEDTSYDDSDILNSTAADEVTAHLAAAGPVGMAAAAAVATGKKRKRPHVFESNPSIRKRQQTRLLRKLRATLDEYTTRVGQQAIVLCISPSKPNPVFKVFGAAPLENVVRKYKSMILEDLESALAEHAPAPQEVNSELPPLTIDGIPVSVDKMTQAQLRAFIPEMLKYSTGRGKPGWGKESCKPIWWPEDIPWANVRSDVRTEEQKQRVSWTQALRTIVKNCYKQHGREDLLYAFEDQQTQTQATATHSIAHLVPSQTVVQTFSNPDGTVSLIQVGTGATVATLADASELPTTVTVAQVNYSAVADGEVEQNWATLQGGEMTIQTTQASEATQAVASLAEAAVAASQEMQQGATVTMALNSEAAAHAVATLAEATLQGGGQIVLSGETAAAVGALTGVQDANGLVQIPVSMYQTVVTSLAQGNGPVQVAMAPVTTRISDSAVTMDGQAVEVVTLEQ
How it was run: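 Multiplexed cis-reporter assay, HepG2 cells, 24 h treatment. Total RNA → oligo(dT) RT → PCR with reporter-specific primers → 6-FAM primer extension → HpaI cut → CE. Bidirectional fit vs DMSO.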

[14] = ATG_GAL4_TRANS: Attagene TRANS-FACTORIAL HepG2 Assay for GAL4 (Internal Marker) (AID 2282976); settings: HepG2 Attagene TRANS GAL4 internal marker reporter
How it was run: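 First, HepG2 cells were transfected with reporter units under GAL4-UAS control. Next, they were treated with chemical for 24 h. Finally, RNA was reverse-transcribed, PCR-amplified, FAM-labelled and resolved by capillary electrophoresis, with induction scored against DMSO.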

[15] = ATG_M_06_TRANS: Attagene TRANS-FACTORIAL HepG2 Assay for M06 Transcription Factor (Internal Marker) (AID 2282983); settings: HepG2 Attagene TRANS M06 internal marker reporter
How it was run: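 Background control endpoint: reporter mRNA from transiently transfected HepG2 after 24 h dosing, detected by RT-PCR with capillary electrophoresis fluorescence. Analysed for gain versus DMSO.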

[16] = biological target: Nuclear receptor subfamily 4 group A member 2 (Homo sapiens) (UniProt P43354); experiment: ATG_NURR1_TRANS: Attagene TRANS-FACTORIAL HepG2 Assay for human Nuclear Receptor Related Protein 1 (NURR1) (AID 2282985); settings: HepG2 Attagene TRANS reporter, mRNA readout
Chain of Nuclear receptor subfamily 4 group A member 2 (Homo sapiens) (P43354 whole entry, looked up): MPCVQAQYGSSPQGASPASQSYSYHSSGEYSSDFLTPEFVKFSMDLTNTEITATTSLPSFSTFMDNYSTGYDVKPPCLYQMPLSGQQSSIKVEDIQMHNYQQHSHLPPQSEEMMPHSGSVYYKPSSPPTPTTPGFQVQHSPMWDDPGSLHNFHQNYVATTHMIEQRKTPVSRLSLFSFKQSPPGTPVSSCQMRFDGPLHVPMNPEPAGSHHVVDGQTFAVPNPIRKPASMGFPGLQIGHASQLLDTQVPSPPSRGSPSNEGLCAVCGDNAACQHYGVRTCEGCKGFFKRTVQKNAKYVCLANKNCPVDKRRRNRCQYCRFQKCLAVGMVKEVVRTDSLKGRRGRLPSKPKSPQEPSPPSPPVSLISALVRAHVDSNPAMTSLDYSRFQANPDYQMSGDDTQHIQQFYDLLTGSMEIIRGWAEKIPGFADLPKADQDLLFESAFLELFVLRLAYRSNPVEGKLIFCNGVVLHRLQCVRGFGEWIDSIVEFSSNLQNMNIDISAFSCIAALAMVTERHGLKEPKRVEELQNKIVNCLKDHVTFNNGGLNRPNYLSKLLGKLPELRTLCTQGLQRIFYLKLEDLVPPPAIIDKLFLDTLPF
How it was run: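 Endpoint: reporter mRNA increase relative to DMSO. HepG2 cells transfected with reporter units, treated 24 h; RNA processed by RT-PCR, labelling, HpaI digestion and capillary electrophoresis.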

[17] = biological target: Oxysterols receptor LXR-beta (Homo sapiens) (UniProt P55055); experiment: ATG_LXRb_TRANS: Attagene TRANS-FACTORIAL HepG2 Assay for human Liver X Receptor beta (LXRb) (AID 2282981); settings: HepG2 Attagene TRANS GAL4-LXRb reporter, mRNA
Chain of Oxysterols receptor LXR-beta (Homo sapiens) (P55055 whole entry, looked up, the tested form may be a part): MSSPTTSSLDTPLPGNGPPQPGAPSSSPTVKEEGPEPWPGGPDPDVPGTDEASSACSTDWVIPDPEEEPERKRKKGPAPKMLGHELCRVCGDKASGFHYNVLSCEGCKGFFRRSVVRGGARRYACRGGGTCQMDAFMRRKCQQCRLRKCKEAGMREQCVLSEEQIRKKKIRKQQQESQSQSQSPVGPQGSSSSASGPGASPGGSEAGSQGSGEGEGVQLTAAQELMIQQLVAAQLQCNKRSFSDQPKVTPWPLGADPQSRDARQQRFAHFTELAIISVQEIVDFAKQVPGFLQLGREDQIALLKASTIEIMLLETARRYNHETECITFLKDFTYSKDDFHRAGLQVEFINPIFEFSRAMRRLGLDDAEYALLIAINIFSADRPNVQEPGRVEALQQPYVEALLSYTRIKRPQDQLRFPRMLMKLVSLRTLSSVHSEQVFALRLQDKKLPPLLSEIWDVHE
How it was run: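 Multiplexed reporter assay, HepG2, 24 h dosing. Fluorescence of labelled RT-PCR products after capillary electrophoresis gives transcript level; positive fitting direction relative to DMSO.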

[18] = biological target: Steroid hormone receptor ERR1 (Homo sapiens) (UniProt P11474); experiment: ATG_ERRa_TRANS: Attagene TRANS-FACTORIAL HepG2 Assay for human Estrogen-Related Receptor alpha (ERRa) (AID 2282971); settings: HepG2 Attagene TRANS reporter, ERRa transactivation
How it was run: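 Reporter transcript induction was quantified by RT-PCR and capillary electrophoresis of FAM-labelled, HpaI-cut products after 24 h treatment of HepG2 cells carrying transiently transfected GAL4-UAS reporter units and an exogenous ERRa-Gal4 fusion; activity scored as increase over DMSO.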

[19] = biological target: Estrogen-related receptor gamma (Homo sapiens) (UniProt P62508); experiment: ATG_ERRg_TRANS: Attagene TRANS-FACTORIAL HepG2 Assay for human Estrogen-Related Receptor gamma (ERRg) (AID 2282977); settings: HepG2 Attagene TRANS reporter, ERRg transactivation;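 also: hits increase reporter signal over DMSO so potencies reflect activators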
How it was run: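 Exogenous NR-Gal4 chimera activity measured as reporter transcript induction after 24 h in transiently transfected HepG2 cells. RNA reverse-transcribed, PCR-amplified, 6-FAM-labelled and resolved by capillary electrophoresis; increase over DMSO baseline.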

Measured: AC50

c1ccc2c(c1)c1cccc3ccc4cccc2c4c31
not listed: [14] | [15] | [16] | [17] | [18] | [19]
inactive: all other assays above

C=CC[N+](C)(C)CC=C
not listed: [3] | [4] | [6] | [7] | [8] | [17] | [18] | [19]
inactive: all other assays above

CC(C)(C)C(=O)c1ccccc1
inactive: [1] | [2] | [4] | [5] | [10] | [15] | [13]

CC1(C)CCC(C)(C)c2cc(C(=O)Nc3ccc(C(=O)O)cc3)ccc21
active: [2] 27.8 µM | [8] 13 µM | [13] 93.6 µM
inactive: [1] | [5] | [17] | [15] | [11] | [16] | [12]

O=C(COc1ccc(Cl)cc1)N1CCN(Cc2ccc3c(c2)OCO3)CC1
active: [16] 67 µM
not listed: [3] | [7] | [8] | [9] | [17]
inactive: all other assays above

NC(=O)NC1NC(=O)NC1=O (stereo unspecified)
not listed: [4] | [6] | [7] | [8] | [10] | [16] | [18] | [19]
inactive: all other assays above
